The values that follow come from PubChem BioAssay (EPA / NIEHS).

The nature of test [1]: ATG_NF_kB_CIS: Attagene CIS-FACTORIAL HepG2 Assay for human Nuclear Factor Kappa B (NF-kB) (AID 2282991). Conditions: HepG2 Attagene cis-factorial NF-kB reporter mRNA; actives raise or lower the signal. The gist of the method:
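Measures mRNA induction of an NF-kB-responsive cis-element reporter in HepG2 cells transfected with multiple reporter units, sampled 24 h post-dosing; quantified by fluorescence after RT-PCR and capillary electrophoresis, fitted for activation or inhibition against DMSO.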

Test [2] can be described thus: ATG_NRF2_ARE_CIS: Attagene CIS-FACTORIAL HepG2 Assay for human Nuclear Factor Erythroid 2 Related Factor 2 (NFR2) response to Antioxidant Response Elements (ARE) (AID 2282992). As to conditions: HepG2 Attagene ARE/NRF2 reporter, transcription factor activity; actives raise or lower the signal. In short, it runs like this:
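Endogenous transcription factor activity read out as reporter transcript levels (RT-PCR plus capillary electrophoresis, fluorescence) in transiently transfected HepG2 cells. Measured at 24 h after dosing; gain or loss of signal fitted versus DMSO.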

Test [3] in a line: ATG_Oct_MLP_CIS: Attagene CIS-FACTORIAL HepG2 Assay for human Octamer-Binding Transcription Factor (Oct) (AID 2282993). Conditions: HepG2 Attagene cis-factorial Oct reporter, mRNA; actives raise or lower the signal. The gist of the method:
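Transient MRTU transfection of HepG2 → 24 h compound treatment → RNA isolation, reverse transcription, PCR → 6-FAM primer extension, HpaI digest → capillary electrophoresis. Activity fitted both directions against DMSO.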

Test [4] has as its target Cellular tumor antigen p53 (Homo sapiens) (UniProt P04637). The test is described as follows: ATG_p53_CIS: Attagene CIS-FACTORIAL HepG2 Assay for human p53 Transcription Factor (AID 2282994). Conditions: HepG2 p53 cis-element reporter, Attagene mRNA; actives raise or lower the signal. In short, it runs like this: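 Endogenous p53 activity read in transiently transfected HepG2 from a cis-element-driven reporter transcript after 24 h exposure. RNA reverse-transcribed, PCR-amplified, fluorescently labelled and sized by capillary electrophoresis; gain or loss fitted against DMSO baseline.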

Test [5] can be described thus: BSK_3C_TissueFactor: BioMAP Diversity Plus: 3C Assay for Tissue Factor Biomarker Activity (AID 2282997). Conditions: BioMAP 3C HUVEC, tissue factor biomarker readout; actives raise or lower the signal. In short, it runs like this:
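In this endothelial system, HUVEC are treated for 24 h and Tissue Factor is assessed by ELISA, normalised to DMSO.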

Test [6] is described as follows: BSK_3C_uPAR: BioMAP Diversity Plus: 3C Assay for Urokinase-type plasminogen activator receptor (uPAR) Biomarker Activity (AID 2282998). Conditions: BioMAP 3C HUVEC, uPAR biomarker ELISA; actives raise or lower the signal. In short, it runs like this:
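ELISA readout of uPAR on human vascular endothelium (umbilical vein primary cells), taken 24 h after chemical dosing. Increases and decreases are both fitted relative to DMSO vehicle.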
(ELISA stands for enzyme-linked immunosorbent assay.)

The nature of test [7]: BSK_3C_VCAM1: BioMAP Diversity Plus: 3C Assay for Vascular cell adhesion molecule 1 (VCAM1) Biomarker Activity (AID 2282999). Conditions: BioMAP 3C HUVEC, VCAM1 ELISA, cytokine-stimulated; actives raise or lower the signal. In short, it runs like this: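 HUVEC primary cells, 24 h compound exposure; VCAM-1 by ELISA; gain/loss of signal fitted bidirectionally vs DMSO baseline.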

Test [8] is described as follows: BSK_4H_Eotaxin3: BioMAP Diversity Plus: 4H Assay for Eotaxin 3 Biomarker Activity (AID 2283000).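 On outcome: CCL26 protein level quantified by ELISA in parallel with SRB cytotoxicity check.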 As to conditions: primary human endothelial cells (HUVEC); actives raise or lower the signal. The gist of the method: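 ELISA quantitation of CCL26 (Eotaxin-3) protein from chemically dosed human vascular endothelial cells at 24 h; increases and decreases both scored relative to DMSO-treated baseline.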

The target in test [9] is human Peroxisome Proliferator-activated Receptor alpha (PPARa), PPARA (gene 5465) (UniProt Q07869). The test is described as follows: ATG_PPARa_TRANS: Attagene TRANS-FACTORIAL HepG2 Assay for human Peroxisome Proliferator-activated Receptor alpha (PPARa) (AID 2283001; active means hit-call score of the fitted dose curve at least 0.9, where 1 is the maximum). In short, it runs like this:
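Transient HepG2 transfection, GAL4-UAS reporters, NR-Gal4 chimeras; 24 h compound exposure. Readout: reporter transcripts by RT-PCR, 6-FAM primer extension, HpaI digest, capillary electrophoresis. Positive direction vs DMSO baseline.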

Read-out in test [10]: Intercellular Adhesion Molecule 1 (ICAM1), ICAM1 (gene 3383)
Briefly: BSK_3C_ICAM1: BioMAP Diversity Plus: 3C Assay for Intercellular Adhesion Molecule 1 (ICAM1) Biomarker Activity (AID 2283003). Conditions: primary human endothelial cells (HUVEC); actives raise or lower the signal. The gist of the method: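 ELISA read-out of ICAM-1; HUVEC (primary human), 3C system, 24 h post-dosing; bidirectional fit vs DMSO baseline.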

Test [11] in a line: BSK_3C_Proliferation: Cell Proliferation Assessment in the BioMAP Diversity Plus: 3C Assay (AID 2283006).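 On AC50: potency may reflect either rise or fall in cell number versus DMSO.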 As to conditions: primary human endothelial cells (HUVEC). In short, it runs like this: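 HUVEC, sub-confluent; 48 h chemical exposure; 10% TCA fix, 0.1% SRB stain, A560 total protein. Gain or loss of signal fitted both directions vs DMSO control.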
Test [12] addresses human Retinoic Acid Receptor gamma (RARg), RARG (gene 5916) (UniProt P13631). The test is described as follows: ATG_RARg_TRANS: Attagene TRANS-FACTORIAL HepG2 Assay for human Retinoic Acid Receptor gamma (RARg) (AID 2283009; active means hit-call score of the fitted dose curve at least 0.9, where 1 is the maximum). In short, it runs like this: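 Readout: reporter transcript levels via RT-PCR, 6-FAM primer-extension labelling, HpaI digestion and capillary electrophoresis. Cells: HepG2 carrying transfected RARg-GAL4 chimera plus UAS reporter set. Dosing 24 h; DMSO negative control.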

Test [13] deals with human RAR-related Orphan Receptor beta (RORb), RORB (gene 6096) (UniProt Q92753). Briefly: ATG_RORb_TRANS: Attagene TRANS-FACTORIAL HepG2 Assay for human RAR-related Orphan Receptor beta (RORb) (AID 2283010; active means hit-call score of the fitted dose curve at least 0.9, where 1 is the maximum). In short, it runs like this: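 HepG2, transient MRTU transfection (GAL4-UAS reporters, exogenous NR-Gal4 chimeras); 24 h compound exposure; total RNA → RT-PCR → 6-FAM primer extension → HpaI digest → CE fluorescence. Positive direction vs DMSO baseline.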

The target of test [14] is human RAR-related Orphan Receptor gamma (RORg), RORC (gene 6097) (UniProt P51449). Briefly: ATG_RORg_TRANS: Attagene TRANS-FACTORIAL HepG2 Assay for human RAR-related Orphan Receptor gamma (RORg) (AID 2283011; active means hit-call score of the fitted dose curve at least 0.9, where 1 is the maximum). The gist of the method:
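Chimeric RORg-Gal4 transactivation in transfected HepG2; 24 h exposure; RT-PCR/capillary electrophoresis readout of reporter mRNA, DMSO baseline.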

Test [15] concerns the target human Peroxisome Proliferator-activated Receptor delta (PPARd), PPARD (gene 5467) (UniProt Q03181). Briefly: ATG_PPARd_TRANS: Attagene TRANS-FACTORIAL HepG2 Assay for human Peroxisome Proliferator-activated Receptor delta (PPARd) (AID 2283002; active means hit-call score of the fitted dose curve at least 0.9, where 1 is the maximum). In short, it runs like this:
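HepG2 cells transiently transfected with GAL4-UAS multiplexed reporter units driven by exogenous chimeric NR-GAL4 proteins; 24 h compound exposure. Reporter mRNA measured by RT-PCR, 6-FAM primer extension, HpaI digestion and capillary electrophoresis; gain of signal fitted relative to DMSO.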

The target in test [16] is Nuclear receptor subfamily 1 group I member 2 (Homo sapiens) (UniProt O75469). The test is described as follows: ATG_PXR_TRANS: Attagene TRANS-FACTORIAL HepG2 Assay for human Pregnane X Receptor (PXR) (AID 2283008; active means hit-call score of the fitted dose curve at least 0.9, where 1 is the maximum). In short, it runs like this:
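Transactivation by exogenous PXR–GAL4 fusion measured as reporter transcript induction after 24 h compound treatment of transfected human HepG2 cells. Read-out via RT-PCR and capillary electrophoresis of labelled fragments, fitted upward relative to DMSO.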

In test [17] the target is Peroxisome proliferator-activated receptor gamma (Homo sapiens) (UniProt P37231). Briefly: ATG_PPARg_TRANS: Attagene TRANS-FACTORIAL HepG2 Assay for human Peroxisome Proliferator-activated Receptor-gamma (PPARg) (AID 2283007; active means hit-call score of the fitted dose curve at least 0.9, where 1 is the maximum). The gist of the method: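 Gain-of-signal endpoint relative to DMSO, derived from reporter mRNA levels quantified by RT-PCR and capillary electrophoresis. Cells were HepG2 transiently expressing a chimeric NR-Gal4 construct with GAL4-UAS reporters, exposed to chemicals for 24 h.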

The target in test [18] is Retinoic acid receptor RXR-alpha (Homo sapiens) (UniProt P19793). The test is described as follows: ATG_RXRa_TRANS: Attagene TRANS-FACTORIAL HepG2 Assay for human Retinoid X Receptor alpha (RXRa) (AID 2283012; active means hit-call score of the fitted dose curve at least 0.9, where 1 is the maximum). The gist of the method:
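Read-out: fluorescent reporter-transcript fragments quantified by capillary electrophoresis after RT-PCR. Transiently transfected HepG2 cells carrying GAL4-UAS reporters and NR-GAL4 chimeras were exposed to chemical for 24 h; activity scored as increase over DMSO.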

By AC50 is commonly meant the concentration giving half of the maximal activity seen.

Results filed as inconclusive are left out. Calls of active or inactive are those of the source. How the source made its calls, unless noted: active means hit-call score of the fitted dose curve at least 0.9, where 1 is the maximum; inactive means score below 0.9.

Sequence of human RAR-related Orphan Receptor gamma (RORg), RORC (gene 6097) (P51449 whole entry, looked up, the tested form may be a part): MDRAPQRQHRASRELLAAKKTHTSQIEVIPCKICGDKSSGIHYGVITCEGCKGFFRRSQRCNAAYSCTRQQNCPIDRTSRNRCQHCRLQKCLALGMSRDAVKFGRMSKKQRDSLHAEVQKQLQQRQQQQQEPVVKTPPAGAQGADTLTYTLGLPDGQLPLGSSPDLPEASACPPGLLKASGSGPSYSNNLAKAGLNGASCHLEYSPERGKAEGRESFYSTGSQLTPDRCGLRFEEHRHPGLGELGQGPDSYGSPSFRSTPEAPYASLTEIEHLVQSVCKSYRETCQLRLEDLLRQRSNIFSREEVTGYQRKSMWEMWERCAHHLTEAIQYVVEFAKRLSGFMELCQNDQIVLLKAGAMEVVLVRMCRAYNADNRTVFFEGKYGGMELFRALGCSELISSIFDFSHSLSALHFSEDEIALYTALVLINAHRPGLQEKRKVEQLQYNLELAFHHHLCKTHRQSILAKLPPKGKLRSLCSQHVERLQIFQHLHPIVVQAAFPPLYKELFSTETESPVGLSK
Sequence of Cellular tumor antigen p53 (Homo sapiens) (P04637 whole entry, looked up): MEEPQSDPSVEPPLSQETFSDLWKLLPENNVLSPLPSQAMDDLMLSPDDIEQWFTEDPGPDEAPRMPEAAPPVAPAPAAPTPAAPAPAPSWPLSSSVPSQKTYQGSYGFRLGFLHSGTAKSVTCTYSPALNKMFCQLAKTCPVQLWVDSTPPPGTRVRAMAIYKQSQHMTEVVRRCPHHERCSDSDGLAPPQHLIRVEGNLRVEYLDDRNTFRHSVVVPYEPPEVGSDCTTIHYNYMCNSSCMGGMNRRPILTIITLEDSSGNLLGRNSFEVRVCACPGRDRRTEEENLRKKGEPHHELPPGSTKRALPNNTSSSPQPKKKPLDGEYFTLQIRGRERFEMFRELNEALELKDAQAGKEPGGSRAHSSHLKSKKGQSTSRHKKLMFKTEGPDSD
Sequence of Nuclear receptor subfamily 1 group I member 2 (Homo sapiens) (O75469 whole entry, looked up, the tested form may be a part): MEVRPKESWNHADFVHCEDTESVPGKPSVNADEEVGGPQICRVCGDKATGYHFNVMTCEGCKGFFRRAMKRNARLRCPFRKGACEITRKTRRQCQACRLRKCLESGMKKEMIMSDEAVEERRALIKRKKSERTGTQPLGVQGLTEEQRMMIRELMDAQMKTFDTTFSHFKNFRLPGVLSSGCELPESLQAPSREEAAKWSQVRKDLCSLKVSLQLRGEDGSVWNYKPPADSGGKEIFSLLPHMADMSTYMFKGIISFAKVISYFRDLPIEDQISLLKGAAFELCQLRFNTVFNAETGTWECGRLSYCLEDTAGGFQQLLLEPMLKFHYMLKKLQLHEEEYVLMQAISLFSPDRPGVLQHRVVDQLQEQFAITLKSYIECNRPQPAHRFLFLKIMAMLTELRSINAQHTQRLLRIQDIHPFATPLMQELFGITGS
Sequence of Retinoic acid receptor RXR-alpha (Homo sapiens) (P19793 whole entry, looked up, the tested form may be a part): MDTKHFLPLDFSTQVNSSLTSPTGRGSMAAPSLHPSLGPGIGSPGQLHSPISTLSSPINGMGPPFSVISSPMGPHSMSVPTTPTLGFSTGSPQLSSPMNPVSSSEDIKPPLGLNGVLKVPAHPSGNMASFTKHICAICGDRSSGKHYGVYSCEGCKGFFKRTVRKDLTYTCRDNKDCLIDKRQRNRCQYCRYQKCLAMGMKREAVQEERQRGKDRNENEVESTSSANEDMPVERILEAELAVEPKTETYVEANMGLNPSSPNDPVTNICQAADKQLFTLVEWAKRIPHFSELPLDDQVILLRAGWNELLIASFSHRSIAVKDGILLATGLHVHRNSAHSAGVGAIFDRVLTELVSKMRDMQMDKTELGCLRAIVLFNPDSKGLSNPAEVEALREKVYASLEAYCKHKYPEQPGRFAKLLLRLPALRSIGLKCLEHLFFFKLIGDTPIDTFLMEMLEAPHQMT
Sequence of human Retinoic Acid Receptor gamma (RARg), RARG (gene 5916) (P13631 whole entry, looked up, the tested form may be a part): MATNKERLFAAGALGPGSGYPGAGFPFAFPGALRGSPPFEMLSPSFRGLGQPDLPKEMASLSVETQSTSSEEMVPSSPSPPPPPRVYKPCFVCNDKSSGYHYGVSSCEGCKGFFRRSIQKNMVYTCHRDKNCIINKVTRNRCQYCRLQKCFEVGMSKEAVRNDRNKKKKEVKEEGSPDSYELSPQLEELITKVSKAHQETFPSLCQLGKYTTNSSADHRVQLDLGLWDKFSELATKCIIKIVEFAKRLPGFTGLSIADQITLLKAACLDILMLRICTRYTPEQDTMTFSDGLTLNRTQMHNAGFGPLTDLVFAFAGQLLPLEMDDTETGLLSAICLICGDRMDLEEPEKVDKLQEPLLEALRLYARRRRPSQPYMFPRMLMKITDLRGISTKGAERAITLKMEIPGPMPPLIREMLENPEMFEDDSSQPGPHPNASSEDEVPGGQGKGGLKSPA
Sequence of Peroxisome proliferator-activated receptor gamma (Homo sapiens) (P37231 whole entry, looked up, the tested form may be a part): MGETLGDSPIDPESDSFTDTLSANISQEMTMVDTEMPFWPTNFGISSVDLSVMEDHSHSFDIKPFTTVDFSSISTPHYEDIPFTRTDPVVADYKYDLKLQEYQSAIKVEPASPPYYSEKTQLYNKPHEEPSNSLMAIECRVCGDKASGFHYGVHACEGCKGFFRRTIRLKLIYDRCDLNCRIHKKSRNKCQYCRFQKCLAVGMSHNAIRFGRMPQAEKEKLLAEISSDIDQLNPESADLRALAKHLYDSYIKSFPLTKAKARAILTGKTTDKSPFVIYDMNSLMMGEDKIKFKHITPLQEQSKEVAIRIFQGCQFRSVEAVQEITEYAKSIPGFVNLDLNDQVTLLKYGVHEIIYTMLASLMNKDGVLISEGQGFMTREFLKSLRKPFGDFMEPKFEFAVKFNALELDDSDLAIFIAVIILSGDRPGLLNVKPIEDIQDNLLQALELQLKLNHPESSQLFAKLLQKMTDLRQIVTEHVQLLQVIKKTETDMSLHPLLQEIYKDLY
Sequence of human Peroxisome Proliferator-activated Receptor alpha (PPARa), PPARA (gene 5465) (Q07869 whole entry, looked up, the tested form may be a part): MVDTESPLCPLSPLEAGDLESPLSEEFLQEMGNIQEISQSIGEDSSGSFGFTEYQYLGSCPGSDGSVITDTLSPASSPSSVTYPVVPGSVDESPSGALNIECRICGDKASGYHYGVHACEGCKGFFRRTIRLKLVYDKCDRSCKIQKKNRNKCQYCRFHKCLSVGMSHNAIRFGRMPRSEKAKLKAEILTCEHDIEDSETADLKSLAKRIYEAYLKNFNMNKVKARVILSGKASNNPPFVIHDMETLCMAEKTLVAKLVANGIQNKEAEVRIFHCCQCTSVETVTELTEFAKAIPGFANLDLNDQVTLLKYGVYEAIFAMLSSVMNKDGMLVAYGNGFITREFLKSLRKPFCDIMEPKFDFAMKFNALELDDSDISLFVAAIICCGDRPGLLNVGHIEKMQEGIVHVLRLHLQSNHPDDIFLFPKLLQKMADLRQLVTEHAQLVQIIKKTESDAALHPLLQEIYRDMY
Sequence of human Peroxisome Proliferator-activated Receptor delta (PPARd), PPARD (gene 5467) (Q03181 whole entry, looked up, the tested form may be a part): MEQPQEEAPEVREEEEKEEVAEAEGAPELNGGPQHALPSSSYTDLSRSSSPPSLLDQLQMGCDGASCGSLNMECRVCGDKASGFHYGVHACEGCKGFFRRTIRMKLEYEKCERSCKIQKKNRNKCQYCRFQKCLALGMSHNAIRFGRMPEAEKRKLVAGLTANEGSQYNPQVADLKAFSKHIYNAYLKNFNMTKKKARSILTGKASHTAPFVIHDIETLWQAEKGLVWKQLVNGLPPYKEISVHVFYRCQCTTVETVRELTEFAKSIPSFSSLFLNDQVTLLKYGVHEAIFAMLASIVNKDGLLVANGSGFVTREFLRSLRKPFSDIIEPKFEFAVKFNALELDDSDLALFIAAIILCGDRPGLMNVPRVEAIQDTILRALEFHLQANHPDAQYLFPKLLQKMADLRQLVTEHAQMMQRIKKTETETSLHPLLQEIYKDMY
Sequence of human RAR-related Orphan Receptor beta (RORb), RORB (gene 6096) (Q92753 whole entry, looked up, the tested form may be a part): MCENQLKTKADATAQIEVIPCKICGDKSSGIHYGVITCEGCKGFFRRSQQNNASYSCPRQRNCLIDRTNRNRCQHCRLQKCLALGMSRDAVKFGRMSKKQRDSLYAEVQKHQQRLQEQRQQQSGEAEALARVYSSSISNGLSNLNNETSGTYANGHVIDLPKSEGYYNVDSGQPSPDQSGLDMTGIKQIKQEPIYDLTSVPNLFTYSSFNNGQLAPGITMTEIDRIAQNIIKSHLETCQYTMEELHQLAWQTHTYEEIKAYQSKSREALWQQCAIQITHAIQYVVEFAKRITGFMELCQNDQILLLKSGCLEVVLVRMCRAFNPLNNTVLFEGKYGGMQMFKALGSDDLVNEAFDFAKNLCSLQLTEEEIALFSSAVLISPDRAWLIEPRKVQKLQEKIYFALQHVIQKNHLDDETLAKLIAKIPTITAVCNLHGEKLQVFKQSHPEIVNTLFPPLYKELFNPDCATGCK

`OCCCCO`: the compound was called inactive in test [1], in test [2], in [3], in test [4], in test [5] and in test [6]. Also, the result in test [7], in test [8], in [9], in [10], in test [11] and in [12] was inactive. The result in test [13] and in test [14] was inactive.

As for `O=C(CCl)NCO`, the result in test [1], in [3], in [4], in test [5], in test [6] and in [7] was inactive. Further, the result in test [8], in [15], in test [10], in [11], in test [16] and in [12] was inactive. For the same compound, the compound was classed as inactive in test [14]. Further, the concentration at half-maximal activity (AC50) in test [2] is 65.2 µM (active).

In the case of `CCOC(=O)CC(=O)CCl`, the AC50 is 56.8 µM (active) in [1]; 181 µM (active) in test [2]; 24.3 µM (active) in test [3]; 148 µM (active) in test [4]; 0.0141 µM (active) in test [6]; 20 µM (active) in test [7]. Moreover, the AC50 was 20 µM (active) in test [8], 20 µM (active) in test [11] and 22 µM (active) in [17]. In addition, the outcome in [5], in [9], in test [10], in test [16], in [14] and in [18] was inactive.

Regarding `N#CCCC(Br)(C#N)CBr` (stereo not given), the AC50 was 33.4 µM (active) in test [1]; 50 µM (active) in test [3]; 52.8 µM (active) in test [4]; 7.47 µM (active) in test [5]; 5.36 µM (active) in [6]; 7.92 µM (active) in test [7]. In addition, the AC50 in test [8] was 8.6 µM (active); in test [10] it was 11 µM (active); in test [11], 1.28 µM (active). Moreover, the compound was called inactive in [2], in [17] and in test [18].
